Compound activity (PubChem BioAssay)
The full list was thinned out, with hits kept by preference.
CHX counter: counter-screen for Shiga toxin inhibitors: cycloheximide protein synthesis inhibition; max response, %; AID 2314; 300,000 compounds, 12% hits; cell reporter, cycloheximide protein synthesis inhibition counterscreen; in the data active = max response mostly above about 13%, no sharp cut-off; inactive = mostly below about 14%; also: read at 38.3 µM for the half of the compounds with a filed dose; 0% is about no effect
Shiga toxin inh: inhibitors of Shiga toxin in Vero cells; Vero cells, Shiga toxin protein synthesis inhibition reporter; inhibition, % at 38.7 µM; 290,000 compounds, 9.2% hits; AID 2315; in the data active = inhibition mostly above about 28%, no sharp cut-off; inactive = mostly below about 43%; also: 0% is about no effect
AmpC detergent: inhibitors of E. coli AmpC beta-lactamase with detergent; P00811; AmpC hydrolysis of nitrocefin, absorbance 480 nm, 0.01% Triton; Potency, µM (top dose mostly 114 µM), for the others: at the highest dose activity change, negative = inhibition, actives largely listed as inhibitors; 370,000 compounds, 0.041% hits;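 also: potency is read from the fitted curve at half-maximal effect; 0% = no-compound wells and -100% = no-enzyme wells; nearly all actives have a fitted effect of over 25% in size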
Target sequence (P00811 whole entry, looked up): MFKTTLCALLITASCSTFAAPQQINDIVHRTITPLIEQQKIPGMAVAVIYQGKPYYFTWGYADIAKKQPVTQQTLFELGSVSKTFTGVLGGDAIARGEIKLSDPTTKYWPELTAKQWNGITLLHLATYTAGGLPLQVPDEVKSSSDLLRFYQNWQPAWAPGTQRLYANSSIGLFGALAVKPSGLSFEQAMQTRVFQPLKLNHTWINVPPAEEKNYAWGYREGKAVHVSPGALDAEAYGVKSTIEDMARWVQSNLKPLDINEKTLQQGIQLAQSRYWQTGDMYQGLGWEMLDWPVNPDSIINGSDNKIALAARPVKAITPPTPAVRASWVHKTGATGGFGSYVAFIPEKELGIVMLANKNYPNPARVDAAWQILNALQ
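20 mM phosphate pH 7.0 + 0.01% (detergent screen) or 0.0001% Triton X-100; 5.3 nM AmpC reagent; cpd preinc 15 min RT; nitrocefin (800 uM stock) to start; A480 q20 s × 4 min; Activity was normalised to no-enzyme and no-compound control wells.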
SARS PLP yeast: SARS-CoV PLP inhibition in yeast; S. cerevisiae expressing SARS-CoV PLpro, growth rescue; Potency, µM (highest dose often 32.9 µM), for the others: top-dose activity, positive = growth rescue, most hits filed as activators; 330,000 compounds, 0.19% hits; calls by dose curve; also: potency is read from the fitted curve at half-maximal effect; 0% is about no effect; nearly all actives have a fitted effect of over 55% in size
AmpC inh no detg: AmpC beta-lactamase inhibition without detergent; 330,000 compounds, 0.52% hits; AID 485341; Potency, µM (top dose mostly 57.1 µM), for the others: at the top dose activity change, negative = inhibition, usual class: inhibitors; AmpC nitrocefin hydrolysis, absorbance 480 nm, 0.0001% Triton; P00811;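 also: potency is read from the fitted curve at half-maximal effect; plate controls were no compound for no effect and no enzyme for full effect; nearly all actives have a fitted effect of over 20% in size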
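AmpC (5.3 nM in the dispensed reagent) in 20 mM phosphate pH 7.0 with 0.01% (detergent screen) or 0.0001% Triton X-100 was preincubated with compounds for 15 min at room temperature. Nitrocefin was then added from an 800 uM solution, and hydrolysis was followed at 480 nm.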
AMA1 RON2 block: disrupts binding of P. falciparum AMA1 to RON2; AlphaScreen AMA1-biotinylated RON2 peptide binding; Potency, µM (titrated, usually from 58.2 µM), without a hit: at the highest dose activity change, negative = inhibition, usual class: inhibitors; 360,000 compounds, 0.2% hits; AID 720542;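 also: potency is read from the fitted curve at half-maximal effect; 0% = vehicle wells and -100% = peptide control; nearly all actives have a fitted effect of over 45% in size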
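AMA1 (3D7) with his tag at 25 nM final met compounds first, then biotinylated RON2 peptide at 25 nM; detection used donor plus acceptor beads, 10 µg/mL apiece, read by AlphaScreen after 30 min at room temperature.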
The depositor's hits bear a star; ? = inconclusive; · = no result given; [ ] = dose if it differs, or a comment. Unless noted, calls follow the shape of the dose curve; as a rule, active = well fitted curve in the direction sought with a large enough effect; inconclusive = small, poorly fitted or top-dose-only effect, or another doubt; inactive = no such curve, though single readings can be large; an effect the other way counts as inactive or inconclusive.

SMILES	CHX counter	Shiga toxin inh	AmpC detergent	SARS PLP yeast	AmpC inh no detg	AMA1 RON2 block
O=C(NCCc1ccccc1)c1ccccc1NS(=O)(=O)N1CCCC1	33*	43*	-10%	-2%	-33%	-5%
CCC(C)(C)n1nnnc1C(c1ccc(OC)cc1)N1CCN(C(=O)c2ccco2)CC1 (centres undefined)	-2	5	-13%	5%	81%	5%
O=C(NC(=S)NCCc1ccccc1)c1ccccc1	18*	45*	?	17%	-23%	11%
Cc1nn(CCC(=O)NNC(=S)Nc2ccc(F)cc2)c(C)c1[N+](=O)[O-]	-1	-6	-1%	-23%	-19%	91%
CCCN(CC(=O)Nc1ccccc1C)C(=O)c1ccc2ccccc2n1	·	·	0%	-2%	-8%	38%
Cc1ccc(C)c(C(=O)OCC(=O)N(C)c2ccccc2)c1	10	8	-7%	-3%	13%	1%
O=C1Nc2cccnc2Sc2ccccc21	3	30	-13%	0%	-20%	-8%
O=C(NC(=S)NCCc1ccccc1)c1ccccc1F	41*	94*	3%	12%	-27%	65%
CCc1ccc(NC(=O)c2ccc(F)c(S(=O)(=O)N(CC)c3ccccc3)c2)cc1	14*	2	-4%	1%	-21%	9%[11.6 µM]
COC(=O)c1sc(NC(=S)NC(=O)c2ccc(F)cc2)nc1C	18	48	5%	0%	-15%	·
Cc1ccccc1CCNCc1c(C(=O)O)c(C)n(Cc2c(F)cccc2Cl)c1C	·	·	22%	·	·	·
CCn1cnc2cc(NCc3cccc(OC)c3O)ccc21	44*	112*	-10%	0%	-15%	3%
Cc1ccccc1NC(=S)NC(=O)COc1ccccc1C	27*	-14	-6%	-5%	-39%	80%
COc1ccc(-n2ncc3c(NCc4ccco4)ncnc32)cc1	39*	90*	-5%	2%	-9%	13%
COc1ccc(CN(C)C(=O)C23CC4CC(CC(Cl)(C4)C2)C3)c(OC)c1OC	-4	3	2%	-8%	92%	-1%
Cc1nc(SCC(=O)NC2CC2)c2c(C)c(C)sc2n1	-3	-2	4%	15%	-6%	-4%
CCOC(=O)c1ccc(NC(=O)CCN2C(=O)C3CC=CCC3C2=O)cc1 (centres undefined)	·	·	1%	0%	-7%	-7%
CCN(CC)S(=O)(=O)c1cccc(NC(=O)c2cc3ccccc3o2)c1	22	55*	-8%	-22%	-27%	-12%
CCOc1ccc(/C=N/n2c(C)nc3ccccc3c2=O)cc1	-2	-5	-1%	-1%	-4%	0%
COc1ccc(NS(=O)(=O)c2ccc3c(c2)OCCO3)cc1OC	-3	-2	-8%	0%	-24%	-4%
C/C(=N\NC(=O)C(O)c1ccccc1)c1ccc(C)s1 (centres undefined)	·	·	·	·	·	-13%
Cc1nc2ccc(NC(=O)c3ccc(Br)o3)cc2s1	36*	66*	1%	-5%	-12%	0%
COc1ccc(C(C(=O)NCc2ccccc2)N(Cc2cccnc2)C(=O)c2snc(C(N)=O)c2N)cc1OC (centres undefined)	-2	-6	3%	2%	23%	0%
Cc1ccc(SCCNC(=O)c2ccccc2F)cc1	13*	25	?	2%	?	18%
O=C(NCCc1ccc2c(c1)OCCO2)c1ccccc1F	70*	91*	-1%	14%	-6%	-17%
SMILES	CHX counter	Shiga toxin inh	AmpC detergent	SARS PLP yeast	AmpC inh no detg	AMA1 RON2 block
Cc1nc(SCc2nnc(-c3ccc(Cl)cc3)o2)c2c3c(sc2n1)CCC3	-1	-8	-6%	3%	-48%	·
CS(=O)(=O)Nc1ccc(C(=O)Nc2cccc([N+](=O)[O-])c2)cc1	8	-5	3%	1%	-33%	-8%
CCOc1ccc(NC(=S)N(CCc2c(C)[nH]c3ccc(C)cc23)Cc2ccco2)cc1	10	19	?	-5%	?	22%
O=C(NC(=S)Nc1ccc(N2CCCCC2)cc1)c1ccc2c(c1)OCCO2	58*	98*	1%	12%	?	-11%
COc1ccc2nc(N3CCC(O)CC3)c(C#N)cc2c1	36*	92	-21%	25%	-2%	27%
O=c1c(Cl)c(Cl)cnn1Cc1nnc(-c2ccc(Cl)cc2)o1	50*	63	1%	-12%	-34%	34%
CS(=O)(=O)N1CCC(Oc2ccccc2C(=O)NC2CCCCCC2)CC1	17*	13	2%	-2%	60%	8%
COc1ccc(NC(=O)Nc2cccc([N+](=O)[O-])c2)cc1Cl	30*	27	-12%	-20%	-25%	-7%
COc1ccc(NC(=S)N(CCc2c(C)[nH]c3ccc(C)cc23)Cc2ccco2)cc1	-2	-14	?	-11%	18µM*	20%
CCOC(=O)c1ccc(N=c2sc(C(=O)OC)cc(=O)n2-c2ccc(C(=O)OCC)cc2)cc1	2	-11	-11%	2%	?	-18%
COCCNc1oc(-c2ccc(Cl)cc2)nc1C#N	38*	70*	-6%	4%	-1%	-1%
c1ccc(-c2nnc(CSc3nncs3)o2)cc1	46*	63*	0%	-9%	-9%	-1%
COc1ccc(C2(C)NC(=O)N(CC(=O)Nc3ccc4c(c3)CCC4)C2=O)cc1OC (centres undefined)	·	·	3%	-1%	18%	1%
O=C(CO)C(O)C(O)C(O)CO (centres undefined)	-3	-1	?	8%	-4%	11%
C=C1C(=O)O[C@@H]2C[C@@H](C)[C@H]3C=CC(=O)[C@]3(O)C[C@@H]12	14*	29	3%	2%	19%	-10%
CC(C)N(C)CCOC(=O)c1ccc2c(c1)OCCO2	16*	47	-6%	-2%	-14%	-5%
O=C(Nc1cccc([N+](=O)[O-])c1)Nc1ccc2c(c1)CCC2	12*	30	-1%	-2%	-12%	-5%
CC(=O)OCC1=C(C(=O)O)N2C(=O)[C@@H](NC(=O)Cc3cccs3)[C@H]2SC1	-2	-9	7.1µM*	4%	8.9µM*	0%
Cc1cc(C)c(C#N)c(SCc2ccccc2[N+](=O)[O-])n1	0	-8	-3%	11%	-9%	-7%
C#CCOC(=O)Nc1cnccc1C(F)(F)F	-4	-9	3%	-2%	-12%	2%
COc1ccc(CCn2c(O)c(C3=c4ccccc4=NC3=O)sc2=S)cc1OC	1	-22	-10%	-2%	-21%	-5%
CC(=O)NC/C(C)=N\Nc1ccc([N+](=O)[O-])cc1	10	3	4%	-15%	-28%	10%
Cc1ccc2nc(-c3ccc(SCC(=O)Nc4nc(C)cs4)nc3)[nH]c2c1	32*	51	?	4%	-10%	-12%
O=C(NCc1ccc(Cl)cc1Cl)c1ccccn1	8	6	0%	-15%	0%	13%
COc1ccc(C2CC(=O)c3cnc(N4CCc5ccccc54)nc3C2)cc1OC (centres undefined)	-3	2	9%	1%	-6%	·
O=[N+]([O-])c1cccc2ccc(/C=C/c3ccc(F)cc3)nc12	131*	95*	-18%	11%	-26%	?
CC(C)CCNC(=O)C1CCN(Cc2cccc(OCc3ccccc3)c2)CC1	6	6	-7%	1%	84%	-6%
